# In the supplement of paper PMC3334620:
# Whole data set: some 33,000 sequences, median “E-score (-0.5 to 0.5)” near -0.01, cut for the highest 2% near 0.26. The list comes from a sample in which the highest values are over-represented; it also holds similar and randomly drawn sequences.
# Molecular target: Ste12 (UniProt P13574)
# Assay: PBM E-score (8-mer binding enrichment) (E-score (-0.5 to 0.5)); higher = stronger / more preferred TF binding
# Settings: protein concentration: 200 nM; construct: GST-DNA-binding domain
# Experimental: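 Universal 'all 10-mer' protein binding microarrays (Agilent AMADID 015681) probed with GST-tagged S. cerevisiae TFs (full-length or DBD) made by in vitro transcription/translation (PURExpress), about 100-200 nM. Bound TF was detected with fluorescent anti-GST. Each ungapped 8-mer (which stands for itself and its reverse complement) is scored by the PBM enrichment score (E-score), a modified Wilcoxon-Mann-Whitney statistic from -0.5 to +0.5, computed with the Universal PBM Analysis Suite. Scale: above 0.35 generally sequence-specific binding.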
# Chain of UniProt P13574 (P13574 whole entry): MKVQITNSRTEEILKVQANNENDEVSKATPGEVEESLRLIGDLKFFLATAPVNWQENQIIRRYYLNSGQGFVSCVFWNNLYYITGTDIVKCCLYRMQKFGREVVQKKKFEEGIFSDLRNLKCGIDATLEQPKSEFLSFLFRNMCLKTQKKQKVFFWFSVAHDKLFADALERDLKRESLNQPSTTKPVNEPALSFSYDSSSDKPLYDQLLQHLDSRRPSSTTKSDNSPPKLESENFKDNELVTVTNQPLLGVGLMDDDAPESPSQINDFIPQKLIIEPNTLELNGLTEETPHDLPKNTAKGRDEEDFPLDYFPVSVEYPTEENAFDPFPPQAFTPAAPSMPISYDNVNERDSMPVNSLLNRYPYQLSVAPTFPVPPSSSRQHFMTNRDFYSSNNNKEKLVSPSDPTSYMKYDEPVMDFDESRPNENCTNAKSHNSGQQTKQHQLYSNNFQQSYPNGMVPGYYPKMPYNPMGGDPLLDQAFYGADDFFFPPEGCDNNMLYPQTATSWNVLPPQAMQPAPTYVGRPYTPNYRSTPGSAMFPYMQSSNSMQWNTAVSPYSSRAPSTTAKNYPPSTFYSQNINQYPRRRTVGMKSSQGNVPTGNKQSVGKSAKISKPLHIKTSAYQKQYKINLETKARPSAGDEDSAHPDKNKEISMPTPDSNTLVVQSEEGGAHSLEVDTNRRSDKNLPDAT
row,Sequence,PBM E-score
1,CGGATGAA,0.268
2,AGCTTGAG,-0.164
3,ATAAGCAA,0.148
4,GCTTAAAA,0.31
5,AATTTATC,0.281
6,GCGTTTTA,0.352
7,ACAACAAA,0.152
8,AAACGGAC,0.149
9,CTTTTACC,0.0888
10,TGGCATAA,0.307
11,GCCACAGC,-0.299
12,AATTTCCG,0.211
13,AGATACAA,0.135
14,AGGAGTAA,-0.0677
15,ATCAGCCA,-0.0331
16,AGGGTCTC,-0.153
17,AAAACACT,0.215
18,GTTTTTTA,0.149
19,ATACCTCA,0.0605
20,CGCCTAGA,-0.0727
21,CGTGAAAA,0.22
22,ATGTTACC,0.175
23,CGTTTCAA,0.46
24,CTAGATCA,-0.22
25,CGAAGCCC,-0.192

row,Sequence,PBM E-score
1,GGTTTTCA,0.311
2,AACACTTC,0.135
3,AAACAGTT,0.245
4,AACGGTGA,-0.122
5,TTATCGAA,0.196
6,ACCCCTCC,0.229
7,GCCTATTA,0.0234
8,ATGGACCG,-0.00313
9,AAAATATA,0.241
10,ACTGGTTG,0.0694
11,ATCTACGG,-0.0913
12,CAGCGACC,-0.0234
13,CATGAAGA,-0.0377
14,CTTTGTTA,0.219
15,CTTAATAA,0.232
16,CCTTTCAG,-0.115
17,ATGAATGC,0.138
18,CAGGTTCA,-0.0316
19,AACCCACA,-0.0351
20,GCATGAAC,-0.0143
21,GCGTAACA,-0.0008
22,TATTTTAA,0.301
23,CCGTTAAG,-0.177
24,ACTCCTAA,-0.0995
25,GCAATATA,0.149

row,Sequence,PBM E-score
1,ATACAAAA,0.209
2,AACTCGTA,0.143
3,ATCAATTC,0.0349
4,ATTGCCCC,0.0929
5,CCCATACG,-0.123
6,TCCGACGA,-0.109
7,ATCTCAAA,0.27
8,CAGGTTTA,0.0837
9,CATTTCAA,0.214
10,TGTATCAA,0.392
11,AGTGTAGG,0.00693
12,ACAGCCAG,-0.178
13,ATATAAAA,0.307
14,CTCAAACC,0.0438
15,AACAAGTA,0.00602
16,GAATGATA,0.309
17,AAACATCA,0.328
18,CGTTTCCA,0.301
19,ACCCGACA,0.0405
20,GAAATGAA,0.331
21,AAACAACC,0.277
22,TAACAATA,0.239
23,CGATAAAA,0.171
24,CAATATGA,0.0995
25,ATTCCACC,0.113

row,Sequence,PBM E-score
1,CGTTTCTA,0.166
2,CCGTTTTC,0.133
3,CGCCTACA,0.0882
4,AGTTTCGC,0.184
5,ATTTTGTC,0.114
6,GGTTTCAC,0.386
7,TAAGTGCA,-0.104
8,ACGCTGAC,-0.194
9,ATAAACCC,0.211
10,CACTGAAC,0.0627
11,AAACGCTA,0.112
12,CGGTAACG,-0.141
13,CCAGCAAG,-0.148
14,CCTCGTTA,0.049
15,CCCGCCCA,0.332
16,CGATGAAA,0.289
17,CCCATCAG,-0.193
18,AACAAGCC,-0.125
19,CTAAAACC,0.192
20,AAAAAAAT,0.337
21,ATTTTACG,0.243
22,GAAACAGA,0.287
23,CCAAATTA,0.221
24,ACTGTGGA,-0.123
25,ATTTAATG,0.272

row,Sequence,PBM E-score
1,CAAATGAA,0.238
2,ATTGAGAG,-0.0617
3,CACGTGGG,-0.129
4,CGATTCGC,0.0897
5,GCCTAAAC,-0.125
6,AAGTAACA,0.291
7,TATTAAGA,0.0777
8,TATGATAA,0.131
9,ATCTCGAC,0.0726
10,ACGTTTCA,0.48
11,GGAGGGGA,0.366
12,CAAACAAA,0.149
13,ATTTAAAA,0.314
14,ACCACCCC,0.0858
15,AATTTTTC,0.181
16,ATGGGGTA,-0.0735
17,ATTTGTAA,0.288
18,CAGTAGGC,-0.0958
19,AATAAGAA,0.276
20,CCCAGGTC,-0.207
21,ACGTTGGC,-0.0145
22,AGCATAAC,-0.00864
23,AAATCCGG,0.0201
24,CGAATGAA,0.084
25,GGCTCACC,-0.244

row,Sequence,PBM E-score
1,CTTTCAAA,0.246
2,AAAAACAA,0.251
3,ATTGTGTG,-0.0472
4,TCAAACAA,0.266
5,CTCTTTAA,-0.122
6,AGATCGTG,0.0231
7,ATCATTAA,0.298
8,TTCTGCAA,0.182
9,ATCCGATA,0.063
10,TGATAAAA,0.266
11,AAGGGAGG,-0.0233
12,GAAACGGC,0.229
13,TGATGCAA,0.137
14,ACCATAAA,0.278
15,ATTAAACG,0.155
16,AGGAAAAC,-0.0394
17,GCCCGATA,-0.0773
18,ACTTTCAG,0.0489
19,CACATTAA,0.0442
20,GACATTAA,0.173
21,AGATTTAA,0.0444
22,ATTCAAAG,0.145
23,AAGAATGA,0.209
24,CATATATG,0.18
25,ACGGGCCC,-0.199

row,Sequence,PBM E-score
1,CAAACAGA,0.12
2,TCAGTGCA,0.0371
3,GAAAAAAC,0.174
4,AAAATGAA,0.27
5,AAGAGCTC,-0.0902
6,ACCTCATC,-0.0717
7,CCATTTCG,-0.219
8,CAAACGTA,-0.052
9,ACCGCGCC,-0.034
10,AAAGGTTC,-0.154
11,GATGAAAA,0.281
12,TCAAAAAA,0.32
13,ATTTTTAC,0.207
14,CGGGGGAA,0.0885
15,CTTGTTCA,-0.105
16,ACCGTTTG,-0.0273
17,GGTAACAC,0.0298
18,ATGAAAAA,0.305
19,ACCAGTTC,0.0206
20,ATCTATGC,-0.0236
21,ACTTGAAA,0.314
22,CCAATCGA,0.067
